According to PubChem BioAssay (NCI):
Compounds without any hit were thinned out: in the full panel of roughly 79,000, 15% have a hit. Unmarked numbers belong to inactive results. Active and inactive are the calls of the source. No stated cut-off is given here; in the data, active means growth inhibition above about 70%; inactive means the rest.

Experiment: NCI Yeast Anticancer Drug Screen. Data for the cln2 rad14 strain (AID 165);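 further: 0% = growth equal to vehicle treated cultures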
Settings: S. cerevisiae cln2 rad14 strain, at 50.0 µM, stronger effect = higher value
Protocol: Growth inhibition of yeast strains with defined genetic alterations is measured as a screen for potential anti-cancer activity. Selected strains with alterations in DNA damage repair or cell cycle control were exposed to compounds and growth inhibition was measured relative to vehicle treated controls. The strain used in this assay is cln2 rad14

Structure (SMILES) | growth inhibition
O=c1cc(-c2ccccc2)oc2c1ccc1ccccc12 | -90.3%
COc1ccccc1C1OC2=Nc3cc(C)c(C)cc3NC2C1=O (stereo not given) | -9.25%
CCOC(=O)/C(=C/c1ccc(OC)cc1)N(CC)CC | 0.5%
CCO/C=C1\SC(=S)N(c2cccc(C)c2)C1=O | 13.2%
O=C(CCl)N1CCN(C/C=C/c2ccccc2)CC1 | -3.95%
CCC(C)(C)C1CCC(O)CC1 (stereo not given) | -53.5%
Cc1cc(NC(=O)CSCC(=O)O)no1 | 7.8%
NC(=S)CN1CCOCC1 | 1.6%
CC1CC(O)CC(C)(C)C1 (stereo not given) | -25.4%
N#C/C(=C\c1cc(O)c(O)c(O)c1)C(N)=O | 2.6%
CC(=O)c1ccc(C)c(N)c1 | -0.6%
CC(=O)Oc1ccc(Br)cc1C(=O)O | -26.9%
O=C(Nc1cccc(NC(=O)Nc2cc(C(F)(F)F)ccc2Cl)c1)Nc1cc(C(F)(F)F)ccc1Cl | 19.4%
Cc1cc(C(C)(C)C)cc(C)c1Br | -15.3%
COc1ccc(C(=O)C(Br)C(Br)C(=O)O)cc1 (stereo not given) | -64.7%
CN(C)/N=C/c1ccccc1O | -6.85%
O=C(O)C(O)c1ccccc1 (stereo not given) | -48%
Cc1ccc(C)n1-c1ccsc1C(=O)NNC(=O)C(Cl)Cl | 21.1%
S=C(Nc1ccccc1)N1CCCCC1 | -39.3%
CCOC(=O)CSc1c([N+](=O)[O-])ncn1C | 17.3%

Structure (SMILES) | growth inhibition
Cc1ccc(C(O)C2CC2)cc1 (stereo not given) | 11.4%
O=C(O)CNC(=O)c1ccccc1 | -50.1%
COC(=O)/C=C/C(=O)NC(N)=O | 9.95%
CCCC[P+](c1ccccc1)(c1ccccc1)c1ccccc1 | 37.2%
CN(c1ccccc1)c1ncnc2c1ncn2C | -4.7%
COc1ccc(C2(O)CCCCC2)cc1 | 6.45%
Oc1ccc(Cc2ccccc2)c2cccnc12 | -19.4%
CCOC(=O)CCCC(=O)OCC | 7.7%
N/N=C(/Cc1ccccc1)NNC(N)=S | -4.2%
O=C1NC(=O)C2C(=O)NC(=O)C1C21CCc2ccccc21 (stereo not given) | -4.25%
FC(F)(F)c1ccc2c(c1)N(CCCN1CCN(C3CC3)CC1)c1ccccc1S2 | 99% (active)
O=C(NN=C1CCCCC1)C(=O)NN=C1CCCCC1 | -20.7%
Cc1cc2nc(CC(=O)c3cccc([N+](=O)[O-])c3)c(=O)[nH]c2cc1C | 20.5%
CC1SC(N)=NC1=O (stereo not given) | -2.15%
Cc1ccccc1C1N=C2Oc3ccccc3C=C2C(=O)N1 (stereo not given) | -9.55%
C#CC(C(C)C)N(CCO)CCCC (stereo not given) | 7.35%
CCCC(=O)c1cc(C)ccc1OC | -22.6%
CCC(C)(O)c1ccc(C)cc1 (stereo not given) | -21.1%
Cc1nc2c(ccc3ccccc32)s1 | 6.45%
O=C(/C(=N/O)c1ccccc1)c1ccccc1 | -25.5%
